# Bioassay records as filed in PubChem.
# The list is not random: actives were taken first. Their share in the collection is about 18%.
# LDHA inh: inhibitors of human lactate dehydrogenase A; P00338; purified LDHA, NADH/diaphorase-resazurin fluorescence; stronger effect = lower value; activity change, % (values are at about 110 or 230 µM); 480,000 tested, 0.15% active; in the data active means activity change below about -30%; inconclusive means mostly about -25% to -30%
#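 Human LDH5 (2 nM) was incubated with 0.06 mM NADH and 0.2 mM pyruvate for 5 min at room temperature in Tris pH 7.4. Remaining NADH was coupled through diaphorase/resazurin, and resorufin fluorescence was read at 0 and 20 min.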
# DT40 TDP1 no CPT: qHTS for Inhibitors of human tyrosyl-DNA phosphodiesterase 1 (TDP1): qHTS in cells in absence of CPT; DT40 Tdp1-/- hTDP1 cells, no CPT, ATP luminescence, 48 h; Potency, µM (series often up to 46.2 µM), usual class: inhibitors; 420,000 tested, 15% active; AID 686978, 2013; further: nearly all actives have a fitted effect of over 55% in size
#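 Chicken DT40 Tdp1-/- cells complemented with human TDP1, screened without camptothecin (DMSO vehicle only), 400 cells/well. Compounds pin-transferred, cells incubated at 37 °C for at least 48 hr. Growth read as ATP-dependent luminescence (CellTiter-Glo, 30 min at RT).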
# RORg inh: ROR gamma (mouse) transcription inhibition; P51450; Drosophila S2 Gal4-RORgamma UAS-luciferase reporter, 20 h; Potency, µM (top dose mostly 53.6 µM), most hits filed as inhibitors; 310,000 tested, 5.4% active; AID 2551; further: nearly all actives have a fitted effect of over 60% in size
# Target sequence (P51450 whole entry, looked up, the tested form may be a part): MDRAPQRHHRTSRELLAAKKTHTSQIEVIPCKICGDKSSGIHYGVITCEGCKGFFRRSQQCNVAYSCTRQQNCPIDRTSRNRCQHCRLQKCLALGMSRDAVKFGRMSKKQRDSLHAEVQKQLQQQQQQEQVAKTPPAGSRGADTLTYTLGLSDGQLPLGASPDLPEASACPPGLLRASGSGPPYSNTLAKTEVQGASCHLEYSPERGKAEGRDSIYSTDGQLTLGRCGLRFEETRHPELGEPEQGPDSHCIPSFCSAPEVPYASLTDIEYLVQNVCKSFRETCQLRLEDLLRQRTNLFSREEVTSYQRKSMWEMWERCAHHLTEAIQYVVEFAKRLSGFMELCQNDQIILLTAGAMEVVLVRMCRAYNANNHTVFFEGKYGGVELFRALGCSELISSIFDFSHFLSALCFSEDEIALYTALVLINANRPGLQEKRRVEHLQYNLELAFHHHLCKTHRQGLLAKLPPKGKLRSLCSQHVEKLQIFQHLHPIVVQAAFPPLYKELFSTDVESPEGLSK
#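 Luciferase reporter read in Schneider cells carrying Gal4-RORγ (mouse) and UAS-Photinus luciferase; cells given compound 1 h before 700 uM copper sulfate induction, then incubated 20 h at ambient temperature.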
# DT40 TDP1 CPT: growth inhibition of DT40 Tdp1-/-;hTDP1 cells with camptothecin (screen for TDP1 inhibitors); 420,000 tested, 12% active; chicken DT40 Tdp1-/-;hTDP1 cells + 20 nM CPT, ATP luminescence, 48 h; AID 686979; Potency, µM (titrated, usually from 46.2 µM), actives largely listed as inhibitors; further: nearly all actives have a fitted effect of over 55% in size
#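 Chicken DT40 Tdp1-/- cells stably complemented with human TDP1 were seeded at 400 cells/well in medium containing 20 nM camptothecin, exposed to pin-transferred compounds, and grown at 37 °C for at least 48 hr. Viability was read as ATP luminescence.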
# IL-1B inflam inh: blocks inflammasome-driven IL-1 beta release; 360,000 tested, 4.7% active; THP-1 LPS/ATP IL-1B secretion, AlphaLISA, 16 h; stronger effect = lower value; activity change, % at 57.5 µM; in the data active means activity change below about -50%; inconclusive means mostly about -30% to -49%
#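 Secreted IL-1B measured by AlphaLISA bead assay after 16 h compound exposure of THP-1 cells; compounds (final up to 57.5 uM) added 1 h before LPS (250 ng/mL) and ATP (1.25 mM) stimulation; lower signal means less secretion.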
# Gal4-VP16 FLuc: Gal4-VP16 reporter inhibition counter-screen; Drosophila S2 Gal4-VP16 UAS-luciferase, luminescence, 20 h; Potency, µM (series often up to 53.6 µM), hits mostly inhibitors; 310,000 tested, 3.5% active;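 further: Gal4-VP16 expression switched on by copper sulfate through the metallothionein promoter; nearly all actives have a fitted effect of over 50% in size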
# Numbers stand for hits; – = inactive; ? = inconclusive; · = no result given. Unless noted, the call rests on the fitted dose curve; in most records, active means well fitted curve in the direction sought with a large enough effect; inconclusive means small, poorly fitted or top-dose-only effect, or another doubt; inactive means no such curve, though single readings can be large; an effect the other way counts as inactive or inconclusive.
SMILES,LDHA inh,DT40 TDP1 no CPT,RORg inh,DT40 TDP1 CPT,IL-1B inflam inh,Gal4-VP16 FLuc
CC(=O)Oc1c(Cl)cc(Cl)cc1/C=C/c1ccc2ccccc2n1,–,–,–,?,-66,–
CC(C)c1ccc(NC(=O)Cn2cc(C#N)c3ccccc32)cc1,–,·,·,·,·,·
COc1ccccc1C(=O)N1CCN(c2oc(-c3ccc(F)cc3)nc2C#N)CC1,–,·,·,·,·,·
CC(CC(=O)Nc1ccc(Cl)cc1)n1ccnc1 (stereo not drawn),–,·,·,·,·,·
CCC(C(=O)Nc1ccc(C(C)=O)cc1)n1nc(-c2cc(C)ccc2C)ccc1=O (stereo not drawn),–,·,·,·,·,·
COc1ccc(CNC(=O)[C@H](C)[C@H]2C[C@]2(C)[C@H](NC(=O)OCc2ccccc2)c2ccccc2)cc1OC,·,·,–,·,·,–
NC(CCc1ccccc1)c1csc(NC(=O)NCCc2ccccc2)n1 (stereo not drawn),–,?,·,23.1µM,?,·
Cc1cccc2nc(C(=O)Nc3cccc(C(=O)NC4CC4)c3)cn12,–,?,·,13µM,–,·
COc1cccc(/C=C2\SC(=S)N(CCC(=O)NNC(=O)c3ccccc3OC)C2=O)c1,–,–,?,–,–,–
O=C(OCC1C(COC(=O)c2cc([N+](=O)[O-])ccc2Cl)C1(Cl)Cl)c1cc([N+](=O)[O-])ccc1Cl (stereo not drawn),–,·,·,·,·,·
CC(=O)c1ccc(NC(=O)Nc2nnc(N3CCCC(C)C3)s2)cc1 (stereo not drawn),–,18µM,·,6.5µM,·,·
COc1ccc([C@@H]2CC=C(C(=O)O)[C@H](c3ccc(Cl)cc3)N2S(=O)(=O)c2ccccc2C)cc1,–,–,·,–,–,·
Cc1cccc(OCCSC(C)C(=O)NC(C)(C)C)c1 (stereo not drawn),–,·,·,·,·,·
Cc1ccc(C(C)Nc2ncccc2-c2nc(-c3cccc(C)c3)no2)cc1 (stereo not drawn),–,·,·,·,·,·
Cc1cc(=O)[nH]c(SCC(=O)N2CCN(c3ccccc3)CC2)n1,–,–,·,–,·,·
CCOC(=O)C1(C)NC(c2ccc(OC)c(OC)c2)C2C(=O)N(c3cccc(C(C)=O)c3)C(=O)C21 (stereo not drawn),–,–,·,–,–,·
O=C(NCCOc1ccc(F)cc1)c1ccccc1SCc1ccccc1,–,?,–,–,-108,?
Cc1ccc(C)c(NC(=O)c2cnn3ccccc23)c1,–,11.6µM,–,5.8µM,–,–
NC(=O)SCC(=O)Nc1cccc(Cl)c1,–,?,10µM,?,-61.9,?
CCOC(=O)c1c(NC(=O)CSC2=NN3CCCC(=O)N=C3S2)sc2c1CCCCC2,–,?,?,20.6µM,–,–
COCc1ccc(CNC(=O)CC(C)(C)C)cc1,–,·,·,·,·,·
COc1cc(-c2cnc3c(NC=O)cc(-c4ccc(N5CCN(C)CC5)cc4)cn23)cc(OC)c1OC,–,3.7µM,·,3.3µM,–,·
COc1ccc(-c2noc(CCC(=O)Nc3cccc(C)c3C)n2)cc1OC,–,?,·,?,·,·
CCOC(=O)c1cc(NC(=O)C2CCC2)cc(C(=O)OCC)c1,–,·,·,·,·,·
CC1Cc2c(nc(Cl)c(C#N)c2C#N)C([N+](=O)[O-])([N+](=O)[O-])C1 (stereo not drawn),–,·,·,·,·,·
SMILES,LDHA inh,DT40 TDP1 no CPT,RORg inh,DT40 TDP1 CPT,IL-1B inflam inh,Gal4-VP16 FLuc
CCCn1c(=O)c2sccc2n2c(CCCC(=O)N3CCN(c4ccc(OC)cc4)CC3)nnc12,–,?,·,?,·,·
O=C(/C=C/c1ccc(S(=O)(=O)N2CCOCC2)cc1)NC(=S)Nc1ccc(N2CCOCC2)cc1,–,?,5.62µM,–,-76.5,–
Cc1cccc(C(=O)N(C)C2CCN(CCc3ccccn3)CC2)c1,–,·,·,·,·,·
O=C(CSc1nc(C2CC2)nc2ccccc12)Nc1ccccc1Cl,–,–,–,–,–,–
CC(C)CCC(CCNCc1ccccn1)c1ccc(Cl)cc1 (stereo not drawn),–,15µM,11µM,–,-98,–
Cc1cccc(Cn2c(N3CCN(Cc4c(F)cccc4Cl)CC3)nc3c2c(=O)[nH]c(=O)n3C)c1,–,·,·,·,·,·
CCNC(=S)Nc1nc2c(cc1C(=O)OCC)CCCC2,–,?,0.562µM,?,–,1.78µM
Cc1ccc(C)c(/C=C2\CCc3ccccc3C2=O)c1,–,·,·,·,·,·
Cc1cccn2c(/C=N/OCc3cccc(F)c3)c(-c3ccc(Cl)cc3)nc12,–,?,2.24µM,?,–,–
CCn1ncc(Cl)c1C(=O)NC(=S)Nc1ccccc1Br,–,–,8.9µM,–,-85,8.9µM
Cc1csc(-c2nc3ccccc3n2C(C(=O)NC(C)(C)C)c2cc3ccccc3o2)c1 (stereo not drawn),–,15µM,·,?,–,·
COc1cccc2c(C)cc(N3CCCCCC3)nc12,–,?,–,–,–,–
CC1CCn2c(nc3cc(C(=O)NCc4ccc(OC(C)C)cc4)ccc32)C1 (stereo not drawn),–,23.1µM,·,?,·,·
N#Cc1c(N)n[nH]c1CCCNC(=O)c1cn(-c2ccccc2)nc1-c1ccccc1,–,·,·,·,·,·
COC(=O)CCC(C)C1CCC2C3CCC4C[C@H](OC(=O)c5ccccc5)CCC4(C)C3CC(=O)C12C (stereo partly drawn),–,·,·,·,·,·
CN1CCN(S(=O)(=O)c2cnccc2N2CCN(c3cccc(Cl)c3)CC2)CC1,–,18µM,?,18µM,-50,–
CC1(C(=O)Nc2cnc3ccccc3c2)CCN1Cc1ccccc1OC(F)F (stereo not drawn),–,16µM,·,23µM,·,·
CCCc1cc(C(=O)NNC(=S)NC2CCCCC2)cs1,–,?,3.55µM,?,–,?
CSCc1cccc(C(=O)O)c1,–,·,·,·,·,·
Cc1nnc(NC(=O)c2cccc(S(=O)(=O)N3CCc4ccccc43)c2)s1,–,–,–,–,–,?
Cc1ccc(/C=N/NC(=S)NCCc2ccccc2)s1,–,–,0.22µM,–,–,2.2µM
O=C(CSc1nccn2nc(-c3cccc4ccccc34)cc12)NCCc1ccccc1,–,·,·,·,·,·
COc1ccc(CC(=O)NCc2nnc(SCCOc3ccccc3)n2C)cc1,–,?,–,?,–,–
O=C(Nc1cccc2c1CCCC2)c1cnc(Cl)c(Cl)c1,–,·,·,·,·,·
CCN(CC)C(=O)[C@H]1C[C@H](CC(=O)NCc2ccco2)C(=O)N2CCc3c([nH]c4ccc(Cl)cc34)[C@]12C,–,16µM,·,16µM,–,·
CC(=O)NCc1ccc(C(=O)CSc2nnc(C3CC3)n2Cc2ccccc2)cc1,–,·,·,·,·,·
O=C(O)CCn1cc(C(C(=O)O)N2CCN(Cc3ccccc3)CC2)c2ccc(F)cc21 (stereo not drawn),–,·,·,·,·,·
O=C(Nc1ccccc1Cl)c1ccc2c(c1)N(Cc1ccc(F)cc1)C(=O)CS2=O (stereo not drawn),–,?,–,16.4µM,–,–
CCC(=O)Nc1nc2ccccc2n1CCN1CCOCC1,–,–,14.1µM,–,–,?
